Dicer inh – inhibitors of Dicer pre-microRNA processing, primary screen, biochemical, cat-ELCCA, chemiluminescence; Endoribonuclease Dicer (Homo sapiens), Q9UPY3; cat-ELCCA pre-miR-21 Dicer processing; stronger effect = higher value; z-score at 25 µM; 47,000 compounds, 6% hits; in the data active means z-score above about 3, passing the limit was not always enough;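 further: plate controls were vehicle for no effect and no enzyme for full effect; higher signal means more uncleaved substrate so more Dicer inhibition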
* = called active by the depositor. This excerpt belongs to a sample that is enriched for hits.

SMILES	Dicer inh
COc1cccc(C2C(C#N)=C(N)Oc3n[nH]c(-c4ccccc4)c32)c1 (configuration not stated)	-9.78
Nc1[nH]c(=S)[nH]c(=O)c1C(c1ccc(Cl)cc1Cl)c1c(N)[nH]c(=S)[nH]c1=O	3.37*
O=C(Nc1ccc(Cl)cc1)N1CCc2sccc2C1c1ccc(Cl)cc1 (configuration not stated)	-1.15
CC(C)(C)c1ccc2c(c1)CN(c1ccc(C(=O)O)cc1)CO2	3.86*
CCNc1c2c(nc3ccccc13)CC(C)(C)CC2=O	3.05*
CS(=O)(=O)Cc1c(Cl)cccc1Cl	0.88
COC(=O)COc1ccc2c(c1)C(=O)c1cc(OCC(=O)OC)ccc1-2	-4.13
COCCNC(=O)c1cc2nc3c(c(C(F)(F)F)n2n1)CCc1ccccc1-3	3.21*
Cc1ccc2c(=O)c(C(=O)c3ccccc3C)coc2c1	2.05
O=C(NC(=O)c1c(F)cccc1Cl)OCc1ccc(Cl)cc1Cl	-1.31
CCOc1cc(C2N=C(N)Nc3nc4ccccc4n32)ccc1O (configuration not stated)	2.39
Cc1cc(O/C=C/C(=O)c2ccc(Br)cc2)ccc1Cl	0.52
CCOC(=O)C1CCN(c2ncnc3scc(C)c23)CC1	0.16
O=C(c1cc(=O)n2c(nc3ccccc32)s1)N1CCN(c2ccccc2)CC1	1.23
Cc1ccc(S(=O)(=O)NC2CC3CC[C@]2(C)C3(C)C)cc1 (some centres not stated)	-0.39
COC(=O)c1cc(Cl)cc(Cl)c1-c1c(Cl)cc(Cl)cc1C(=O)OC	-0.82
CC(C)C[C@H](NC(=O)OCC1c2ccccc2-c2ccccc21)C(=O)O	4.6*
Fc1ccc(CSc2nnc([C@@H]3CCCN3)o2)cc1	-0.26
ONC(=Nc1ccccc1)c1cccc(Cl)c1	-1.71
CC(C)(CO)NCC(O)COc1ccc(F)cc1 (configuration not stated)	0.6
COc1ccccc1-c1nc(-c2ccc(-c3ccc(C)cc3)nc2OC)no1	-0.1
Cn1ccc(NS(=O)(=O)c2ccc(NS(=O)(=O)c3cc(C(F)(F)F)cc(C(F)(F)F)c3)cc2)n1	-1.43
COc1cc(C2C(C#N)=C(N)Oc3n[nH]c(C)c32)cc(Br)c1OCc1ccc(F)cc1 (configuration not stated)	-6.81
COc1ccc(-c2noc(-c3ccccc3)n2)cc1OC1CCCC1	-0.47
COc1ccc(Cl)cc1NC(C)=O	0.03
SMILES	Dicer inh
Cc1cc(C)nc(NS(=O)(=O)c2ccc(NS(=O)(=O)c3csc(Cl)c3)cc2)n1	-0.94
Clc1cccc(Cl)c1SCc1ccc(-c2ncns2)cc1	-2.13
CNC(=O)c1ccccc1Sc1ccc(OC)cc1C(=O)NC	-0.3
CCCOc1ccc2nc(NC(=O)OC)sc2c1	1.32
Cn1c(=O)n(CC(=O)O)c2ccccc21	3.57*
CCCCCCCC/C=C\CCCCCCCC(=O)NCCc1ccc(O)c(O)c1	1.09
O=C(O)/C(=N/Nc1ccccc1O)c1ccccc1	1.54
COc1ccc(C(=O)CC2(O)C(=O)N(C)c3ccccc32)cc1 (configuration not stated)	1.22
O=C(O)CSc1cccc(Cl)c1Cl	0.06
COc1cc(C2C(C(=O)OCC3CCCO3)=C(C)NC3=C2C(=O)CC(C)(C)C3)cc(Cl)c1O (configuration not stated)	1.13
COc1ccc(N2C(=O)CC(Sc3nc(C)c4ccccc4n3)C2=O)cc1 (configuration not stated)	1.71
CC1=C(C(=O)OC(C)C)C(c2cccc(Cl)c2)C2=C(CCCC2=O)N1 (configuration not stated)	-1.82
COc1ccccc1-c1noc(CSc2nc(N)cc(=O)[nH]2)n1	2.02
O=C1c2oc3ccccc3c(=O)c2C(c2cccc(O)c2)N1Cc1ccccc1Cl (configuration not stated)	1.02
CC(=O)/C(C#N)=C(\N)c1c(Cl)cccc1Cl	0.22
O=[N+]([O-])c1ccc(Sc2cc(Cl)ccc2Cl)nc1	4.72*
CN(C)c1ccc(-c2nc3n(n2)C(c2cccnc2)C2=C(CC(C)(C)CC2=O)N3)cc1 (configuration not stated)	1.61
COC(=O)c1cc(=O)n2c(c1C(=O)c1ccc(Cl)cc1)SCC2	5.61*
Nc1ncnc2nc(SCCC(=O)O)[nH]c12	3.82*
Cc1cc(S(=O)(=O)NC(Cc2ccc([N+](=O)[O-])cc2)C(=O)O)c(Cl)cc1Cl (configuration not stated)	-6.58
CC1CN(Cc2c(O)ccc3c(=O)c(-c4ccccc4Cl)c(C(F)(F)F)oc23)CC(C)O1 (configuration not stated)	0.52
O=C(CSc1nc(-c2ccccc2)cn1-c1ccccc1)NC(=O)Nc1ccccc1	3.38*
COc1ccc(CNCC2(O)CCOC(C)(C)C2)cc1 (configuration not stated)	3.64*
CC(C)c1nnc(NC(=O)Cn2c(=O)oc3ccccc32)s1	0.6
Cn1cc(Br)c(/C=N/Nc2ccc(Cl)cc2Cl)n1	0.69
SMILES	Dicer inh
COc1cccc(C=Nc2ccc(S(=O)(=O)/N=C(N)/N=C/c3cccc(OC)c3O)cc2)c1O	-0.79
CSc1n[nH]c(NS(=O)(=O)c2cccc(C(F)(F)F)c2)c1-c1ccccn1	0.56
CC1=CC(C)(C)N=C(Nc2nc(C)c3cc(C)cc(C)c3n2)N1	-0.43
Cc1ccc(N2C(=O)C3C(c4ccccc4Cl)OC4(C(=O)c5ccccc5C4=O)C3C2=O)cc1 (configuration not stated)	-0.55
CC1CC(C)(C)N(C(=O)NC2CCCCC2)c2ccccc21 (configuration not stated)	2.53
COC(=O)c1sc(-c2ccc(Cl)cc2)cc1NC(=O)c1cc(C)nn1C	-0.98
